According to the supplement of paper PMC6555819:

The sequences below were run on PPARg DBDmut:RXRa IVT, anti-PPARg (DBD mutation: PPARg1 K132A/R137A, NR concentration 270 nM, RXRa partner concentration 90 nM) (assay: PBM binding z-score (relative to random genomic background probes); higher = stronger binding; sequences stand for … in GC…GCGATTGACAGCGTAGAATGAAGG).
Outline: (§1)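 Each nuclear receptor dimer, without ligand, was incubated for 1 h on custom Agilent 4×180K protein-binding microarrays. Binding was detected with antibodies against each partner (one per run), and scanned fluorescence was regression-normalized. The binding z-scores are referenced to random human genomic background probes.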
ATTCGGAGGACAAAGGTCAGAGCTACGCCAGTGA gave a PBM binding z-score of 0.302. In the case of GGAACGAGGGCAAGTTGATGGCAGAGTTTGATGG, the PBM binding z-score is reported as -0.155. AGTCAAAGTTCACTAGGTCACGTAAGATTCAGCT was tested, and the PBM binding z-score was 1.41. TCTTGTAGATCAGGAGGTTAAGAAAGCTGGCCAA was tested, and the PBM binding z-score was 0.143. TAGCCTAGGTCAGATCGGTCCAGTATACGCTATA showed a PBM binding z-score of -0.14. ATCTCTAGGTAACCAAGTTCAGGGAATGCCGAAC gave a PBM binding z-score of 0.704. For TCGAGTAGGTTAGGGGCGTTCAGAATGGCGTCGA, the PBM binding z-score was 0.15. In the case of TCATATAGGTAAACAGGGGAAAGTCCGTAAGTTA, the PBM binding z-score is reported as 1.62. ACTATTAGTTGAGACGAGGGCAACCTATAGGTTG showed a PBM binding z-score of 1.43. CCTACTGGGCCATCAGGCCATTGATATCAACGTT showed a PBM binding z-score of -0.657. With TCTCGGAGCACACGAAGGTCAGAGCTTTCCAGAG the PBM binding z-score was -0.909. With ATCTCTAGGTAACCAAGTTCAATGAATGCCGAAC the PBM binding z-score was 0.675. TGGATGAGGTTAAAGATCAGGGAACGTGGCGTCG gave a PBM binding z-score of 1.51. CTCGAAAGGTCGGTTGAGGTGCGTATACGGATAA showed a PBM binding z-score of -0.47. With ATCGAAAGGTCGAGCTGAGTATAGAGAAAGGGAA the PBM binding z-score was 1.33. With ACAGACATGTGAGTGAAGGTAACTCAGCTGGACG the PBM binding z-score was -0.0972. Sequence CAAACTAGGTCACGGAAGGTCAAAGTCGAATGAC has a PBM binding z-score of 6.9. TAGCATAGGTCATTGGGCCAGTATAGTACGCATC was tested, and the PBM binding z-score was 0.78. In the case of AGTCAAAGTTCATCTAGGTAACGTATGATATGCT, the PBM binding z-score is reported as 1.48. With AGAATGAGGTTAAGATGAGGGAAACAGAATACAT the PBM binding z-score was 1.61. For CCTCCAAGGTCAATGCTAGGTCAGTGAAAGCATT, the PBM binding z-score was -0.0903. For TCGAGTAGGTTAGGGGCAGTCAGAATGGCGTCGA, the PBM binding z-score was -0.663. For ATCGAAAGGTCGACGAGGTGTGTATACACCGTTT, the PBM binding z-score was -0.0457. With CCTACTGGGCCATTCAGAGGTCTTTGATCATATG the PBM binding z-score was -0.147. Sequence ATCGAAACGTCGAGGTGAGTATAGAGAAAGGGAA has a PBM binding z-score of 0.306. CCCAGCAGGCCAGGGTCACTCAAGCATTTCGCTT was tested, and the PBM binding z-score was -1.55. Work on CTTCCAAGGTCAATGCTAGGTCAGTGAAAGCATT yielded a PBM binding z-score of 1. GGTACGAGGGCATTCGAGTTGATAGCATGGCGAT showed a PBM binding z-score of -0.377. TGTCAAAGTTCAAAGGTAACGTACGTATCCACAC showed a PBM binding z-score of 2.01. GGAACGAGAGCAAAGTTGATAGCATCTGTCGACG gave a PBM binding z-score of -1.31. With GCTATTAGTTGAAAGGGCAACCAAATGATTCTCG the PBM binding z-score was 0.444. In the case of ATATGTAGGTTACAACCGGGTCATTCAGGCTATG, the PBM binding z-score is reported as 3.31. For TCTTGTAGATCAACAGGGGGTTAAGAAAGATCGA, the PBM binding z-score was 5.31. In the case of CCTACTGGGCCAAAAAGCTCATTGATGCCGATAA, the PBM binding z-score is reported as -0.849. AGTCAAAGTTCAGGACGAGTTAACGTAAAGCACG showed a PBM binding z-score of 0.0233. In the case of TGAATGAGGTTAAAGATTAGGGAACGTGGCGTCG, the PBM binding z-score is reported as 1.53. In the case of CAAACTAGGTCCCGAAAGGTCAAAGTCGAATGAC, the PBM binding z-score is reported as 0.419. With CCAAGTTGGTCAGGAGGTCACACACCGGATATGA the PBM binding z-score was 0.859. AGTCAAAGTTCAGGACGATGTAACGTAAAGCACG showed a PBM binding z-score of 0.674. With GCAACGAGGGCAAAGTTGATAGCATCTGTCGACG the PBM binding z-score was 0.065.

These sequences were tested on PPARg DBDmut IVT, anti-PPARg (DBD mutation: PPARg1 K132A/R137A, NR concentration 270 nM) in the same assay as above.
Outline: as §1
Sequence ATTCGGAGGACAAAGGTCAGAGCTACGCCAGTGA has a PBM binding z-score of -0.48. Work on GGAACGAGGGCAAGTTGATGGCAGAGTTTGATGG yielded a PBM binding z-score of -0.96. Sequence AGTCAAAGTTCACTAGGTCACGTAAGATTCAGCT has a PBM binding z-score of 1.03. TCTTGTAGATCAGGAGGTTAAGAAAGCTGGCCAA showed a PBM binding z-score of -0.244. In the case of TAGCCTAGGTCAGATCGGTCCAGTATACGCTATA, the PBM binding z-score is reported as -0.564. Sequence ATCTCTAGGTAACCAAGTTCAGGGAATGCCGAAC has a PBM binding z-score of 1.55. Work on TCGAGTAGGTTAGGGGCGTTCAGAATGGCGTCGA yielded a PBM binding z-score of -0.777. With TCATATAGGTAAACAGGGGAAAGTCCGTAAGTTA the PBM binding z-score was 0.87. ACTATTAGTTGAGACGAGGGCAACCTATAGGTTG was tested, and the PBM binding z-score was 1.25. Work on CCTACTGGGCCATCAGGCCATTGATATCAACGTT yielded a PBM binding z-score of -0.731. TCTCGGAGCACACGAAGGTCAGAGCTTTCCAGAG gave a PBM binding z-score of -1.03. ATCTCTAGGTAACCAAGTTCAATGAATGCCGAAC was tested, and the PBM binding z-score was 1.22. With TGGATGAGGTTAAAGATCAGGGAACGTGGCGTCG the PBM binding z-score was 0.255. Work on CTCGAAAGGTCGGTTGAGGTGCGTATACGGATAA yielded a PBM binding z-score of -0.617. ATCGAAAGGTCGAGCTGAGTATAGAGAAAGGGAA showed a PBM binding z-score of 0.108. ACAGACATGTGAGTGAAGGTAACTCAGCTGGACG gave a PBM binding z-score of -0.0853. For CAAACTAGGTCACGGAAGGTCAAAGTCGAATGAC, the PBM binding z-score was 4.23. For TAGCATAGGTCATTGGGCCAGTATAGTACGCATC, the PBM binding z-score was 0.329. AGTCAAAGTTCATCTAGGTAACGTATGATATGCT gave a PBM binding z-score of 1.76. AGAATGAGGTTAAGATGAGGGAAACAGAATACAT showed a PBM binding z-score of 0.526. In the case of CCTCCAAGGTCAATGCTAGGTCAGTGAAAGCATT, the PBM binding z-score is reported as -0.621. TCGAGTAGGTTAGGGGCAGTCAGAATGGCGTCGA showed a PBM binding z-score of -0.988. With ATCGAAAGGTCGACGAGGTGTGTATACACCGTTT the PBM binding z-score was 0.936. CCTACTGGGCCATTCAGAGGTCTTTGATCATATG was tested, and the PBM binding z-score was -0.677. With ATCGAAACGTCGAGGTGAGTATAGAGAAAGGGAA the PBM binding z-score was 0.714. Sequence CCCAGCAGGCCAGGGTCACTCAAGCATTTCGCTT has a PBM binding z-score of -1.26. Sequence CTTCCAAGGTCAATGCTAGGTCAGTGAAAGCATT has a PBM binding z-score of 0.112. With GGTACGAGGGCATTCGAGTTGATAGCATGGCGAT the PBM binding z-score was -0.67. TGTCAAAGTTCAAAGGTAACGTACGTATCCACAC gave a PBM binding z-score of 1.18. GGAACGAGAGCAAAGTTGATAGCATCTGTCGACG gave a PBM binding z-score of -0.755. Work on GCTATTAGTTGAAAGGGCAACCAAATGATTCTCG yielded a PBM binding z-score of 0.602. Work on ATATGTAGGTTACAACCGGGTCATTCAGGCTATG yielded a PBM binding z-score of 2.35. TCTTGTAGATCAACAGGGGGTTAAGAAAGATCGA gave a PBM binding z-score of 7.46. Sequence CCTACTGGGCCAAAAAGCTCATTGATGCCGATAA has a PBM binding z-score of -0.936. With AGTCAAAGTTCAGGACGAGTTAACGTAAAGCACG the PBM binding z-score was 0.458. TGAATGAGGTTAAAGATTAGGGAACGTGGCGTCG was tested, and the PBM binding z-score was 0.276. CAAACTAGGTCCCGAAAGGTCAAAGTCGAATGAC showed a PBM binding z-score of 0.865. CCAAGTTGGTCAGGAGGTCACACACCGGATATGA gave a PBM binding z-score of 0.385. AGTCAAAGTTCAGGACGATGTAACGTAAAGCACG gave a PBM binding z-score of 0.961. Sequence GCAACGAGGGCAAAGTTGATAGCATCTGTCGACG has a PBM binding z-score of -0.728.
